Shiga inhibitor: A qHTS for Small Molecule Inhibitors of Shiga Toxin; inhibition, % at 38.7 µM; AID 2315, 2010; Vero cells, Shiga toxin protein synthesis inhibition reporter; hit rate 9.2% among 290,000; in the data active = inhibition mostly above about 28%, no sharp cut-off; inactive = mostly below about 43%; note: 0% is about no effect
Marburg entry inh: qHTS for inhibitors of binding or entry into cells for Marburg Virus; hit rate 1.8% among 300,000; Potency, µM (titrated, usually from 37.8 µM), inactives show at the highest dose activity change, negative = inhibition, usual class: inhibitors; AID 540276, 2011; Marburg virus pseudotyped entry inhibition, cell reporter; calls by dose curve; tested in HEK293 cells; note: potency is the fitted concentration of half-maximal effect; % is set by controls: 0 for no effect and ±100 for the full control effect
Cycloheximide cs: Cycloheximide Counterscreen for Small Molecule Inhibitors of Shiga Toxin. hit rate 12% among 300,000. AID 2314, 2010. cell reporter, cycloheximide protein synthesis inhibition counterscreen. max response, %; in the data active = max response mostly above about 13%, no sharp cut-off; inactive = mostly below about 14%; note: read at 38.3 µM for the half of the compounds with a filed dose; 0% is about no effect
Lassa entry inh: qHTS for Inhibitors of binding or entry into cells for Lassa Virus; Lassa virus pseudotype entry inhibition, cell reporter; Potency, µM (top dose mostly 37.9 µM), inactives show at the highest dose activity change, negative = inhibition, most hits filed as inhibitors; hit rate 1.2% among 300,000; AID 540256, 2011; calls by dose curve; tested in HEK293 cells; note: potency is the fitted concentration of half-maximal effect; % is set by controls: 0 for no effect and ±100 for the full control effect; nearly all actives have a fitted effect of over 50% in size
* hit, by the source's call; ? = inconclusive; . = no result given; + = active, no number; [ ] = dose if it differs, or a comment. Sampled rows, rich in hits. Any-hit rate of the full collection: about 12%.

SMILES | Shiga inhibitor | Marburg entry inh | Cycloheximide cs | Lassa entry inh
Cc1ccc(OCC(=O)NS(=O)(=O)c2ccc(Cl)cc2)cc1 | -32.4 | ? | 2.2 | 20.1%
Cc1ccc(Oc2nnc(-c3cccs3)c3ccccc23)cc1 | 16.3 | 24.6% | -0.9 | 14.6%
Nc1nc(COc2ccc3ccccc3c2)cs1 | 116.0* | -24.1% | 59.7* | 5.3%
Cc1ccnc(NC(=O)CSc2nnc3c(n2)[nH]c2ccccc23)c1 | 46.6* | . | 33.2* | .
CCc1ccc(CNC(=O)CN2C(=O)C3CCCCN3c3ccc(C(=O)N4CCCC4)cc32)cc1 (configuration not stated) | . | . | . | -7.7%[46.1 µM]
O=C(Nc1cnccn1)Nc1ccc(Cl)cc1Cl | 75.6* | . | 28.6* | .
Cc1cc(NC(=O)Cn2c(=O)oc3cc(S(=O)(=O)N4CCCC4)ccc32)ccc1Br | . | . | . | -22.2%[46.1 µM]
Cc1cccc(NC(=O)c2cc(S(=O)(=O)NCc3ccco3)ccc2F)c1C | 63.1* | -16.9% | 47.1* | -11.6%
O=C(CCCl)N1CCN(c2nc(-c3ccccc3)cs2)CC1 | 68.7* | . | 32.7* | .
COc1ccc(C)cc1NC(=O)CSc1nc(=O)n(Cc2ccccn2)c2c1CCC2 | . | . | . | 12.6%[46.1 µM]
CC(=Nc1ccccc1O)c1sc2ccccc2c1O | 67.4* | . | 32.6* | .
COc1ccc(/C=C/C(=O)Nc2ccccc2C(=O)N2CCCC2)cc1 | 52.5* | -12.5% | 24.2 | 2.9%
CCc1ccc(NC(=O)C(=O)N/N=C(\C)CC(=O)Nc2ccc(OC)cc2)cc1 | 20.9 | . | 1.8 | .
COc1ccc(S(=O)(=O)NCc2ccco2)cc1NC(=O)c1ccccc1 | 64.9* | -21.1%[46.1 µM] | 47.0* | -11.5%
O=C(NC1CCCCCC1)c1ccc(Br)o1 | 37.9 | ? | 13.2 | 12.3%[46.1 µM]
COc1cccc(-c2cc(C(=O)Nc3cccnc3Cl)no2)c1 | 10.2 | 19.0%[46.1 µM] | 10.4 | ?
OC[C@@H]1CCCN1Cc1nc(-c2cccs2)no1 | 51* | . | 19* | .
Cc1cc(-c2cc(N)n(-c3ccccc3)n2)c(C)n1C1CCCC1 | 40.0* | 8.1% | 35.7* | 7.5%
CN1CCN(C(=O)C(N)Cc2ccccc2)CC1 (configuration not stated) | -8.9 | ? | 2.5 | 0.7%
O=C(CCCOc1ccc(Cl)cc1)N1CCCCCC1 | 77.4* | ? | 39.0* | 0.0%
COc1c(C(=O)Nc2nccs2)ccc2ccccc12 | 93.3* | . | 37.8* | .
O=C(CNc1ccccc1)Nc1ccc(F)cc1 | 118.3* | ? | 75.1* | ?
O=C(/C=C/Nc1ccc(F)cc1)c1ccc(Br)cc1 | 116.0* | . | 29.6* | .
CS(=O)(=O)N1CCN(c2ccc(NC(=O)c3ccc(Br)o3)cc2)CC1 | 109.5* | 4.4% | 42.8* | ?
CCOc1cc(C(=O)Nc2cccc(OCC(=O)N3CCOCC3)c2)cc(OCC)c1OCC | -4.7 | ? | -0.2 | 19.3%[46.1 µM]
SMILES | Shiga inhibitor | Marburg entry inh | Cycloheximide cs | Lassa entry inh
CCOc1ccc(Cl)cc1/C=N/NC(=O)c1ccccc1 | 65.3* | -5.2% | 28.9* | 6.4%
CCOC(=O)c1sc2nc(NC(=O)C3CC3)sc2c1C | 3.4 | . | 7.1 | .
CCCCOCCCNC(=O)COc1ccccc1 | -7.9 | 4.0% | -2.2 | 13.7%
CCC(C)NC(=O)c1ccc(COc2ccccc2Cl)cc1 (configuration not stated) | 46.1 | -10.3% | 15.4* | -0.2%
O=C1C2C(C(=O)N1c1ccccc1)N1CCCN1C2c1ccccc1 (configuration not stated) | -11.1 | 6.4%[46.1 µM] | -1.2 | -10.1%
COCCNC(=O)C1CC(c2cccc([N+](=O)[O-])c2)=NO1 (configuration not stated) | -21.4 | . | -3.4 | .
CC(=O)c1ccc(NC(=O)c2ccn[nH]2)cc1 | 64.9* | ? | 35.0* | ?
Cn1c(-c2nonc2NC(=O)c2ccc(C(C)(C)C)cc2)nc2ccccc21 | -3.2 | -1.6% | 1.0 | .
CN1CCN(c2nc(-c3cccc([N+](=O)[O-])c3)nc3ccccc23)CC1 | 14.2 | ? | -4.5 | ?
COc1ccc2c(CCNC(N)=S)c[nH]c2c1 | 3.4 | . | 9.7 | .
O=C(COc1ccc(Cl)cc1)N1CCCCC1 | 52.0* | 2.7%[46.1 µM] | 34.4* | ?
COc1ccc(-c2cc(C(=O)N3CCN(c4ccccc4)CC3)no2)cc1 | 93.3* | ? | 37.0* | ?
c1ccc(-c2noc(CN3CCOCC3)n2)cc1 | -5.7 | ? | -2.2 | 7.7%
CCOc1ccc(NC(=O)Nc2cnccn2)cc1 | 59.3 | 5.6%[46.1 µM] | 15.6* | 23.1%
COc1ccc(N(CC(=O)Nc2ccc3c(c2)OCCO3)S(=O)(=O)c2cccnc2)cc1 | 21.6 | 3.8% | 20.1* | .
NS(=O)(=O)c1ccc(NC(=O)COC(=O)CCCN2C(=O)c3cccc4cccc(c34)C2=O)cc1 | . | 3.1% | . | -19.1%
[N-]=[N+]=NC(c1ccccc1)c1nc2ccccc2[nH]c1=O (configuration not stated) | 28.3 | ? | 26.9* | 24.0%
COc1ccc(N2CCN(C(CNS(=O)(=O)c3ccc(OC)c(C)c3)c3ccco3)CC2)cc1 (configuration not stated) | . | . | . | 5.62µM*
COc1ccc(S(=O)(=O)N2CCC3(CC2)OCCN3S(=O)(=O)c2ccccc2)cc1OC | . | 27.6% | . | 2.3%
Cc1nc(-c2ccc(C(F)(F)F)cc2)sc1C(=O)NN | 36.9 | ? | 15.2* | ?
CC(Cc1ccccc1)NC(=O)c1ccc([N+](=O)[O-])cc1 (configuration not stated) | 60.7* | ? | 30.0* | -18.0%
Fc1ccc(N2CCN(c3ncnc4c3nc3n4CCCC3)CC2)cc1 | . | 3.0%[46.1 µM] | . | 4.8%[46.1 µM]
Cc1onc(-c2ccccc2)c1C(=O)OCC(=O)c1ccccc1 | -10.6 | ? | -3.2 | -16.1%
COc1ccc(-c2nnc(SCC(=O)c3cc(C)n(Cc4cccs4)c3C)o2)cc1 | 23.4 | -1.0% | -1.1 | 18.0%
O=C(CN1C(=O)NC2(CCCC2)C1=O)N1CCc2ccccc2C1 | 38.3 | ? | 19.8 | 0.4%[46.1 µM]
SMILES | Shiga inhibitor | Marburg entry inh | Cycloheximide cs | Lassa entry inh
COc1ccccc1C(=O)NCCOc1ccc(C)c(C)c1 | 38.6* | . | 25.2* | .
O=C(CSc1ccc2nnc(-c3ccc(Cl)cc3)n2n1)N1CCCc2ccccc21 | 24.0 | -6.1% | 16.8* | 18.1%
O=C(O)CCC(=O)NNc1ncnc2ccccc12 | 73.4* | 17.1%[46.1 µM] | 46.0* | -0.2%[46.1 µM]
O=C(CSc1nnc(CNc2ccc(F)cc2)n1Cc1ccccc1)NCc1ccco1 | 9.3 | 9.6% | -2.7 | 1.0%
COc1ccccc1Nc1nc(N)nc(CCl)n1 | 38.5* | -5.2%[46.1 µM] | 20.8* | ?
COc1ccc(NC2CCCN(C(=O)c3cccc(N4CCNC4=O)c3)C2)cc1 (configuration not stated) | -12.3 | . | -11.1 | .
O=C(O)c1ccc(-c2cccc([N+](=O)[O-])c2)o1 | 21.8 | . | 5.2 | .
CCc1nnc(NC(=O)CSc2nc(C)cc(C)c2C#N)s1 | 40.0 | 7.94µM* | 15.3* | ?
CCN(c1ccccc1)S(=O)(=O)c1ccc(OC)c(NC(=O)CNCCc2ccccc2)c1 | 36.2 | ? | 24.6* | ?
O=C(Nc1ccccc1F)OC1CN2CCC1CC2 (configuration not stated) | -9.5 | -5.6%[46.1 µM] | 5.0 | 0.3%[46.1 µM]
CCS(=O)(=O)N1CCN(c2ccc(Cl)cc2[N+](=O)[O-])CC1 | 6.7 | -1.2% | 4.9 | -4.5%

Bioassay records: PubChem, National Center for Advancing Translational Sciences (NCATS)
